Screening results: PubChem, National Center for Advancing Translational Sciences (NCATS)
Six1-Eya2 inh: qHTS Assay for Inhibitors of the Six1/Eya2 Interaction. activity change, % (no concentration beside the values). AlphaScreen GST-Six1/His-Eya2 binding, biochemical; stronger effect = lower value. hit rate 0.56% among 360,000. Homeobox protein SIX1 (Homo sapiens) + Protein phosphatase EYA2 (Homo sapiens), …. AID 651725, 2012; in the data active = activity change below about -65%; inconclusive = mostly about -30% to -63%; note: % is set by controls: 0 for no effect and ±100 for the full control effect
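Homogeneous AlphaScreen proximity assay pairing GST-Six1 with His-tagged Eya2 (added as 5X mix: 250 nM and 500 nM) in 50 mM Tris pH 8.0, 300 mM NaCl, 1 mM TCEP. Glutathione donor and nickel acceptor beads; 1 h, 37 °C, dark.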
BAZ2B block: qHTS Assay for Inhibitors of BAZ2B; Potency, µM (series often up to 114 µM), without a hit: at the top dose activity change, negative = inhibition, actives largely listed as inhibitors; AlphaScreen BAZ2B-H3K14Ac peptide displacement; Bromodomain adjacent to zinc finger domain protein 2B (Homo sapiens), Q9UIF8; AID 504333, 2011; hit rate 4.4% among 360,000; note: potency is the fitted concentration of half-maximal effect; % is set by controls: 0 for no effect and ±100 for the full control effect; nearly all actives have a fitted effect of over 60% in size
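Multi-concentration screen (max 110 uM) measuring displacement of acetylated histone H3 peptide from BAZ2B by AlphaScreen, using 50 nM protein, 50 nM peptide and 10 ug/mL streptavidin donor plus Ni-chelate acceptor beads.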
HP1b binding inh: HTS for Inhibitors of HP1-beta Chromodomain Interactions with Methylated Histone Tails | Chromobox protein homolog 1 (Homo sapiens), P83916 | AlphaScreen HP1-beta / biotin-H3K9me3 peptide binding | Potency, µM (highest dose often 114 µM), for the others: at the top dose activity change, negative = inhibition, actives largely listed as inhibitors | hit rate 0.56% among 390,000; note: potency is the fitted concentration of half-maximal effect; nearly all actives have a fitted effect of over 70% in size
Target sequence (P83916 whole entry, looked up): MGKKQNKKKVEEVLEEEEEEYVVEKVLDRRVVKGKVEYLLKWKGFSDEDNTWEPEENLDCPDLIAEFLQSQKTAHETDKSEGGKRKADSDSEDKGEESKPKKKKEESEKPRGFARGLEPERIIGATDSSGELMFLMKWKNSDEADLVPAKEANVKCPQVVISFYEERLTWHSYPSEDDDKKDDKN
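Compound inhibition of the preformed complex between 50 nM HP1-beta and 50 nM biotinylated H3K9me3 peptide was read by AlphaScreen. Buffer was PBS pH 7.4 with 0.01% Tween-20. Incubations ran 30 min at room temperature, with 10 ug/mL donor/acceptor beads.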
JMJD2A Tudor: qHTS Assay for Inhibitors of JMJD2A-Tudor Domain; AlphaScreen JMJD2A-Tudor / H3K4me3 peptide binding; Lysine-specific demethylase 4A (Homo sapiens), O75164; Potency, µM (top dose mostly 114 µM), for inactives: at the top dose activity change, negative = inhibition, hits mostly inhibitors; hit rate 4.4% among 390,000; note: potency is the fitted concentration of half-maximal effect; % is set by controls: 0 for no effect and ±100 for the full control effect; nearly all actives have a fitted effect of over 50% in size
CtBP-E1A blk: qHTS Assay for Inhibitors of the CtBP/E1A Interaction. CtBP / adenovirus E1A interaction (AlphaScreen). AlphaScreen GST-E1A/His-CtBP binding, 1536-well; stronger effect = lower value. activity change, % (test concentration not listed). hit rate 0.49% among 340,000. AID 651724, 2012; in the data active = activity change below about -65%; inconclusive = mostly about -30% to -63%; note: % is set by controls: 0 for no effect and ±100 for the full control effect
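AlphaScreen with 125 nM GST-E1A and 125 nM His-CtBP (5X stocks) in Tris pH 8.0, 300 mM NaCl, BSA, Tween 20, TCEP. Compounds preincubated 2 h at 37 deg C, then glutathione donor/nickel acceptor beads added for 1 h at 37 deg C in dark.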
G9a inh: qHTS Assay for Inhibitors of Histone Lysine Methyltransferase G9a | G9a H3K9 monomethylation, AlphaScreen, 2 h | Potency, µM (top dose mostly 102 µM), without a hit: at the highest dose activity, negative = inhibition, hits mostly inhibitors | hit rate 8.8% among 350,000 | Histone-lysine N-methyltransferase EHMT2 (Homo sapiens), Q96KQ7; note: potency is the fitted concentration of half-maximal effect; % is set by controls: 0 for no effect and ±100 for the full control effect; nearly all actives have a fitted effect of over 75% in size
Target sequence (Q96KQ7 913-1193 limits assumed): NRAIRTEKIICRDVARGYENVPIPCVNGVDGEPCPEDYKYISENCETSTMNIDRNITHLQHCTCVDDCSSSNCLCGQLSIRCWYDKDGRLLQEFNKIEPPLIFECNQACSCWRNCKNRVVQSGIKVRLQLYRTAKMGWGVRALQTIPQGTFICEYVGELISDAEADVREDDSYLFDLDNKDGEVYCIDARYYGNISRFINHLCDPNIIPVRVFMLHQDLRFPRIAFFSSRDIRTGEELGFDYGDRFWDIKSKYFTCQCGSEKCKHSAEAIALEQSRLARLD
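Chemiluminescent proximity detection of H3K9 monomethylation, read after 10 min bead incubation in the dark. Reaction: 20 nM G9a, 500 nM biotin-H3K9 peptide, 20 uM SAM cofactor, 2 h, room temperature, following 15 min enzyme-compound preincubation.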
* marks the source's active call; other numbers are inactive results; i = inactive; ? = inconclusive; . = no result shown; ! = a repeat was not active; [ ] = another dose, or the depositor's remark. In the library only some 10% were active in any assay of this set; here they are far more common. Unless noted, calls come from the whole dose curve; as a rule, active = well fitted inhibition curve with a large enough effect; inconclusive = small, poorly fitted or top-dose-only effect; inactive = no such curve, though single readings can be large or run the other way.

SMILES	Six1-Eya2 inh	BAZ2B block	HP1b binding inh	JMJD2A Tudor	CtBP-E1A blk	G9a inh
CCOC(=O)c1nnc2ccnn2c1N	-5	-3%	2%	89µM*	-11	?
Cc1ccc(-c2cc(C(=O)N3CCOCC3)c3ccccc3n2)o1	-6	.	-16%	-29%	2	.
COc1cc(/C=N/Nc2ccc(Cl)c(C(=O)O)c2)ccc1OCC(=O)N1C(C)CCCC1C (stereo unspecified)	-5	-23%	28%	-11%	-1	50µM*
CCN1CCSc2ccc(C(=O)NCc3ccc(OC(C)C)cc3)cc21	-17	-32%	21%	-20%	-18	45µM*!
CC(C)c1ccc(NC(=O)c2cnc3sc(N4CCCC4)nn3c2=O)cc1	.	5%	55%	-3%	.	12%[59 µM]
CC(=O)N[C@@H]1C(O)OC(CO)C(O)C1O (stereo partly specified)	.	.	.	.	.	-4%[2.33 µM]
O=C1Nc2ccccc2Nc2ccccc21	-1	?	5%	50µM*	1	14µM*
CCCNS(=O)(=O)c1ccc(OCC(=O)N2CCCC2)cc1	3	-28%	14%	-1%	-11	-30%
CCN(CC)C(=O)Cn1nnc(-c2ccc(C)o2)n1	2	-6%	40%	-11%	2	4µM*
CCCNC(=O)C1(C)CCCN(C(=O)CN2C(=O)c3ccccc3C2=O)C1 (stereo unspecified)	9	.	.	.	-14	.
CCOC(=O)c1c(NC(=O)CS(=O)(=O)c2ccc(C)cc2)sc2c1CCCCC2	.	-6%	-10%	-15%	.	-1%[59 µM]
O=[N+]([O-])c1ccccc1OCCCN1CCOCC1	3	-5%	-4%	-5%	1	38%[0.501 µM]
COc1ccc(CNC(=O)Cn2ncc3c(=O)oc4ccccc4c32)c(OC)c1	.	.	40%	-16%	.	5%[59 µM]
COc1cccc(CNC2CCCCCCC2)c1OC	1	?	-29%	35µM*	5	.
CCOC(=O)C1CCN(Cc2ccccn2)CC1	.	50µM*	.	.	.	1.8µM*
Cc1ccc(-n2ncc3c(NC4CCCCC4)ncnc32)cc1C	.	0%	27%	1%	.	2%[59 µM]
COc1ccc(CCNC(=O)c2cc(=O)[nH]c3ccc(S(=O)(=O)N4CCCCC4)cc23)cc1OC	.	1%	18%	-24%	.	-2%[59 µM]
CCOC(=O)C(=O)Nc1sc(C(=O)N(CC)CC)c(C)c1C#N	4	-20%	57%	-23%	8	50µM*
COc1ccc(C(=S)N2CCN(c3cccc(Cl)c3)CC2)c(OC)c1	-28	?	?	?	-12	10µM*
CCN(CC)CCN(C(=O)c1ccco1)c1nc2c(C)cccc2s1	.	-30%	35%	-36%	.	-26%[59 µM]
COc1ccc(NC(=O)COC(=O)Cc2cccs2)cc1Cl	-2	.	.	.	0	.
O=C(c1ccco1)N1CCN(C(c2cccs2)c2nnnn2C2CCCC2)CC1 (stereo unspecified)	-14	-6%	53%	-9%[57.1 µM]	-2	?
C=CCn1c(Cc2csc(N)n2)nnc1SCC(=O)Nc1ccc(C(=O)OCC)cc1	?	22µM*	33%	79µM*	7	17%[59 µM]
CC(NC(=O)C1CCN(C(=O)c2ccc(F)cc2)CC1)c1ccc(S(N)(=O)=O)cc1 (stereo unspecified)	-4	.	42%	-7%	6	.
Cc1cc(C)nc(SCc2ccc(C(=O)N/N=C/C3CCCCC3)cc2)n1	5	3%	13%	-12%	2	16%[59 µM]
SMILES	Six1-Eya2 inh	BAZ2B block	HP1b binding inh	JMJD2A Tudor	CtBP-E1A blk	G9a inh
CCCCn1c(N)c(N(CCC(C)C)C(=O)C2CC(=O)N(c3cccc(SC)c3)C2)c(=O)[nH]c1=O (stereo unspecified)	-1	-4%	30%	-13%	2	14µM*
COc1ccccc1OCC(=O)Nc1cc(C(F)(F)F)ccc1-n1cncn1	1	0%	44%	-3%	7	45µM*
CNc1ccnc(-c2cccc(NS(C)(=O)=O)c2)n1	.	.	.	.	.	2%[0.501 µM]
Cc1ccccc1-c1nc2cc(NC(=O)COc3ccc(F)cc3)ccc2o1	.	-16%	44%	-10%	.	6%[59 µM]
Cc1cc(NC(=O)CN2CC3CC(C2)c2cccc(=O)n2C3)nc2c1c(=O)oc1ccccc12 (stereo unspecified)	.	?	.	.	.	35µM*
O=C1C2CCCN2C(c2ccc(F)cc2)N1c1nccs1 (stereo unspecified)	1	?	19%	20µM*	6	-31%[12.7 µM]
Clc1ccc(-c2noc3ncnc(NCCc4ccccc4)c23)cc1	.	42%[57.1 µM]	67%	-2%	.	11%[59 µM]
O=C(CSc1nnc(-c2cccnc2)o1)NNC(=O)c1ccc(Br)cc1	2	21%	71%	-14%	-1	14%
Cc1ccc(-c2cc(C(=O)N3CCN(S(=O)(=O)c4ccc(Br)s4)CC3)[nH]n2)c(C)c1	.	5%	23%	-6%	.	3%[59 µM]
Cc1ccc(C)c(S(=O)(=O)N2CCN(C(=O)Cc3ccccc3)CC2)c1	-6	2%	22%	4%	8	4%[0.501 µM]
Cc1cc(C)cc(C(=O)N2CCN(c3ccccn3)CC2)c1	0	-1%	38%	-6%	7	7%
O=C(O)CSc1nnc(Cc2ccccc2)n1-c1ccccc1	3	-7%	44%	-21%	-8	11µM*
COc1cc(C#Cc2c(-c3cncn3C)n(C)c3ccc(-c4cnc(OC)nc4)cc23)cc(OC)c1	-14	50µM*	7%	?	-3	7%[0.501 µM]
COc1ccc(C(=O)N/C(=C\c2ccccc2)C(=O)NC(CCSC)C(=O)O)cc1 (stereo unspecified)	9	10%	44%	-2%	1	56µM*
